Screening results (PubChem)
C diff growth – C. difficile growth inhibition | 86,000 compounds, 0.25% hits | AID 1259249 | growth activity, negative = inhibition, % at 16 µg/mL (by protocol) | Clostridium difficile clinical isolate growth, OD600, 24 h; hits give low values;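 active means mean growth activity at or below -80% and every replicate also at or below -80%; inconclusive means mean at or below -80% but some replicate above -80%; inactive means mean growth activity above -80%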
Pf Dd2 inh – blocks growth of Plasmodium falciparum Dd2 parasites; 94,000 compounds, 2.3% hits; P. falciparum Dd2 growth, SYBR Green, 72 h; hits give low values; AID 1159554; activity change, % at 10 µM; in the data active means activity change below about -80%; inconclusive means no clear call, values can overlap the other calls
T cruzi growth-1 – blocks T. cruzi growth in NIH3T3 culture; T. cruzi beta-gal in NIH3T3, GalScreen luminescence, 90 h; inhibition, % at 8.34 µM; 77,000 compounds, 5.9% hits; AID 624255;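 active means mean inhibition above about 93%, with at least 55% of replicates each passing it, limit read from the data, passing the limit was not always enough; inconclusive means only one of those two conditions holds; inactive means neither condition holds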
T cruzi growth-2 – Trypanosoma cruzi proliferation inhibition; inhibition, % at 8.35 µM; 5,600 compounds, 72% hits; T. cruzi beta-gal in NIH3T3, GalScreen luminescence, 90 h; shares compounds with T cruzi growth-1;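 active means mean replicate inhibition above about 95% and at least 55% of replicates individually reaching it, limit read from the data; inconclusive means only one of the two criteria is met; inactive means neither criterion is met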
T cruzi growth-3 – blocks T. cruzi growth in NIH3T3 host cells. inhibition, % at 2.09 µM. shares compounds with T cruzi growth-1. T. cruzi beta-gal in NIH3T3, GalScreen luminescence, 90 h. 5,600 compounds, 21% hits. AID 651740;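 active means mean inhibition above about 95%, with at least 55% of replicates also reaching it, limit read from the data; inconclusive means meets just one of the two conditions; inactive means meets neither condition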
NIH3T3 tox – kills mouse NIH/3T3 fibroblasts; shares compounds with T cruzi growth-1; NIH/3T3 viability, CellTiter-Glo ATP luminescence, 90 h; cytotoxicity (signal decrease), % at 8.35 µM; 5,600 compounds, 14% hits; AID 651742;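 active means mean signal decrease across replicates above about 35% based on untreated-well scatter, with enough replicates individually passing, limit read from the data; inconclusive means no rule stated though some were filed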
3T3 cytotox 2 – NIH/3T3 (mouse) viability loss; 5,600 compounds, 56% hits; AID 651744; shares compounds with T cruzi growth-1; inhibition, % at 24.9 µM; NIH/3T3 viability, CellTiter-Glo ATP luminescence, 90 h;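 active means mean loss of cell viability signal at or above a set limit, and enough replicates individually reaching it; inconclusive means meets only the mean limit or only the replicate share; inactive means meets neither condition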
Large screens that a line does not name were inactive (follow-up assays come after a bar, where shown). Hits are enriched below; roughly 6.7% of the tested compounds scored in any of these assays.

C[C@H]1CN([C@@H](C)CO)C(=O)c2cccc(NC(=O)c3ccncc3)c2O[C@@H]1CN(C)Cc1ccc(Cl)c(Cl)c1	none
Cn1cnc(CCNC(=O)C[C@@H]2CC[C@H]3[C@@H](COC[C@@H](O)CN3C(=O)C3CC3)O2)c1	T cruzi growth-1 104 | T cruzi growth-2 102 | T cruzi growth-3 inactive | NIH3T3 tox inactive | 3T3 cytotox 2 inactive
C[C@H](CO)N1C[C@H](C)[C@@H](CN(C)Cc2cccnc2)Oc2cc(-c3ccccc3)ccc2S1(=O)=O	none
C[C@@H]1CN([C@@H](C)CO)C(=O)c2cc(NC(=O)C3CCCCC3)ccc2O[C@H]1CN(C)Cc1ccc(-c2ccccc2)cc1	T cruzi growth-1 110 (no result: C diff growth) | T cruzi growth-2 102 | T cruzi growth-3 100 | NIH3T3 tox inactive | 3T3 cytotox 2 inactive
CCCC#Cc1ccc([C@@H]2[C@@H](CO)N3CCCCN(Cc4cccnc4)C[C@H]23)cc1	T cruzi growth-1 inconclusive | T cruzi growth-2 101.6 | T cruzi growth-3 inactive | NIH3T3 tox inactive | 3T3 cytotox 2 81.9
CN1C(=O)c2cc(NC(=O)C3CCCC3)ccc2OC[C@@H]2O[C@@H](CC(=O)NCCc3ccncc3)CC[C@H]21	none (no result: T cruzi growth-1)
CC(=O)N1[C@H](CO)[C@H](c2ccccc2)[C@H]1CN(CC1CCC1)C(=O)CN(C)C	T cruzi growth-1 101 | T cruzi growth-2 inconclusive | T cruzi growth-3 inactive | NIH3T3 tox inactive | 3T3 cytotox 2 inactive
CCC(=O)N[C@@H]1CC[C@@H](CCNC(=O)Nc2ccc(C(F)(F)F)cc2)O[C@@H]1CO	none (no result: C diff growth)
O=C(N[C@H]1CC[C@@H](CCNC(=O)C2CCC2)O[C@H]1CO)c1ccncc1	none (no result: T cruzi growth-1)
CN1c2ccc(-c3ccccc3)cc2[C@H]2[C@H](CCN2C(=O)c2ccc(F)cc2)[C@H]1CO	none
COc1ccc(NC(=O)N(C)C[C@H]2Oc3ccc(NC(=O)Nc4ccc5c(c4)OCO5)cc3CC(=O)N([C@@H](C)CO)C[C@H]2C)cc1	none
C[C@@H]1CCCCO[C@H](CN(C)C(=O)Nc2ccc(F)cc2)[C@@H](C)CN([C@H](C)CO)C(=O)c2cc(NC(=O)NC3CCCCC3)ccc2O1	none
COc1ccc(S(=O)(=O)N(C)C[C@@H]2Oc3ncccc3C(=O)N([C@H](C)CO)C[C@@H]2C)cc1	none (no result: T cruzi growth-1)
CC(C)NC(=O)Nc1ccc2c(c1)C(=O)N([C@H](C)CO)C[C@@H](C)[C@H](CN(C)C(=O)c1ccncc1)OCCCC[C@H](C)O2	none
Cc1ccc(-c2ccc([C@@H]3[C@H]4CN(C(=O)Nc5cccc(F)c5)CCCCN4[C@H]3CO)cc2)cc1	T cruzi growth-1 99 | T cruzi growth-2 100 | T cruzi growth-3 108 | NIH3T3 tox 47 | 3T3 cytotox 2 104
CO[C@@H]1CN(C)C(=O)c2ccc(NC(C)=O)cc2OC[C@@H](C)N(C(=O)CN2CCOCC2)C[C@H]1C	none
Cc1ccc(-c2ccc3c(c2)O[C@@H](CN(C)C(=O)C2CCCCC2)[C@H](C)CN([C@@H](C)CO)S3(=O)=O)cc1	T cruzi growth-1 120.1 (no result: C diff growth) | T cruzi growth-2 107.6 | T cruzi growth-3 inconclusive | NIH3T3 tox inactive | 3T3 cytotox 2 96.5
C[C@@H]1CCCCO[C@@H](CN(C)CC2CC2)[C@H](C)CN([C@H](C)CO)C(=O)c2cc(NC(=O)Nc3ccc(F)cc3)ccc2O1	none
C[C@H]1CCCCO[C@@H](CN(C)Cc2ccc(C(=O)O)cc2)[C@@H](C)CN([C@@H](C)CO)C(=O)c2cc(NC(=O)CCC(F)(F)F)ccc2O1	none
COc1cccc(-c2cnc3c(c2)C(=O)N([C@@H](C)CO)C[C@@H](C)[C@@H](CN(C)C(C)=O)O3)c1	none
CC(=O)N(C)C[C@@H]1Oc2ncc(C#Cc3cccnc3)cc2C(=O)N([C@@H](C)CO)C[C@@H]1C	none (no result: T cruzi growth-1)
COc1ccc(-c2cnc3c(c2)C(=O)N([C@H](C)CO)C[C@H](C)[C@H](CN(C)S(=O)(=O)c2cccc(OC)c2)O3)cc1	none
N#C[C@H]1[C@@H](c2ccccc2)[C@H](CO)N1C(=O)c1cc(Cl)cc(Cl)c1	T cruzi growth-1 inconclusive | T cruzi growth-2 inconclusive | T cruzi growth-3 inactive | NIH3T3 tox inactive | 3T3 cytotox 2 inactive
C[C@H](CO)N1C[C@H](C)[C@H](CN(C)C(=O)C2CC2)Oc2cc(C#Cc3ccncc3)ccc2S1(=O)=O	T cruzi growth-1 105.2 (no result: C diff growth) | T cruzi growth-2 105.0 | T cruzi growth-3 inactive | NIH3T3 tox inactive | 3T3 cytotox 2 65.4
C[C@@H]1CCCCO[C@@H](CN(C)Cc2ccc(C(F)(F)F)cc2)[C@H](C)CN([C@H](C)CO)C(=O)c2cc(NS(=O)(=O)c3ccc(Cl)cc3)ccc2O1	none
COc1ccc(S(=O)(=O)N2C[C@@H](O)COC[C@H]3O[C@@H](CC(=O)NCCCN4CCOCC4)CC[C@@H]32)cc1	none (no result: C diff growth)
COc1ccc(NC(=O)N2CCCCN3[C@@H](CO)[C@@H](c4ccc(C5=CCCC5)cc4)[C@@H]3C2)cc1	none
C[C@@H]1CN([C@@H](C)CO)C(=O)c2cc(NC(=O)Nc3ccc(F)cc3)ccc2O[C@@H](C)CCCCO[C@@H]1CN(C)S(=O)(=O)c1ccccc1	Pf Dd2 inh -84, T cruzi growth-1 103 | T cruzi growth-2 inactive | T cruzi growth-3 inactive | NIH3T3 tox inactive | 3T3 cytotox 2 inactive
C[C@H](CO)N1C[C@H](C)[C@H](CN(C)S(=O)(=O)c2ccc(Cl)cc2)Oc2ccc(NS(=O)(=O)c3ccc(Cl)cc3)cc2CC1=O	none
Cc1ccc(S(=O)(=O)N(C)C[C@H]2OCCCC[C@H](C)Oc3ccc(NC(=O)Nc4ccccc4)cc3C(=O)N([C@H](C)CO)C[C@@H]2C)cc1	T cruzi growth-1 110 | T cruzi growth-2 103 | T cruzi growth-3 inactive | NIH3T3 tox inactive | 3T3 cytotox 2 inactive
C[C@H](CO)N1C[C@H](C)[C@H](CN(C)CC2CCCCC2)Oc2ccc(NS(C)(=O)=O)cc2C1=O	none
Cc1ccc(-c2ccc3c(c2)O[C@H](CN(C)C(=O)C2CCCCC2)[C@@H](C)CN([C@H](C)CO)S3(=O)=O)cc1	T cruzi growth-1 112.4 (no result: C diff growth) | T cruzi growth-2 107.7 | T cruzi growth-3 102.6 | NIH3T3 tox inactive | 3T3 cytotox 2 93.8
C[C@@H]1CN([C@@H](C)CO)C(=O)c2cc(NC(=O)Nc3ccc(F)cc3)ccc2O[C@@H](C)CCCCO[C@H]1CN(C)CC1CCCCC1	T cruzi growth-1 115 | T cruzi growth-2 inactive | T cruzi growth-3 inactive | NIH3T3 tox inactive | 3T3 cytotox 2 104
C[C@@H]1CN([C@@H](C)CO)C(=O)c2cc(NC(=O)Nc3cccc4ccccc34)ccc2O[C@@H]1CN(C)Cc1ccc(Oc2ccccc2)cc1	T cruzi growth-1 124 | T cruzi growth-2 99 | T cruzi growth-3 105 | NIH3T3 tox inactive | 3T3 cytotox 2 27
C[C@H](CO)N1C[C@H](C)[C@@H](CN(C)C(=O)Nc2ccc(F)cc2)OCCCC[C@H](C)Oc2ccc(NC(=O)Nc3ccc(C(F)(F)F)cc3)cc2C1=O	none
